# Experimental data from PubChem BioAssay (NCI).
# The panel holds about 83,000 compounds, 20% with a hit somewhere; the sample as a whole holds those more often.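 Method: cells in 96-well plates; compound added at one concentration; 48 h incubation; percent growth measured; values under 10 scored active.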 Values without a mark were called inactive. The source made the active and inactive calls.
# System: OVCAR-5 ovarian
# Test: NCI-60 one-dose screen, 48 h (100 = growth as untreated, 0 = no growth, -100 = all killed)
# Conditions: 10 µM unless noted
row,SMILES,growth
1,S=c1[nH]nc2ccccn12,108%
2,N#CC1C(=N)Cc2ccccc2-c2ccccc21 (stereo unspecified),88.3%
3,COc1c(N)c2c(c([N+](=O)[O-])c1OC)C(=O)OC2,115%
4,CC(=O)O[C@H]1CC[C@@]2(C)C(=CC[C@@H]3[C@@H]2CC[C@]2(C)C(=O)N(O)C(=O)C[C@@H]32)C1,98.9%
5,C/C(=N\NC(=O)C(C)SC(C)C(=O)N/N=C(\C)c1cccnc1)c1cccnc1 (stereo unspecified),110%
6,Cc1cc(Nc2ccc(F)cc2)nc(N2CCN(c3ccnc4cc(Cl)ccc34)CC2)n1,8.2% (active)
7,COC(=O)[C@@H]1[C@H]2C[C@H]3c4[nH]c5cc(OC)ccc5c4CCN3C[C@@H]2C[C@H](OC(=O)/C=C/c2ccnc(OC)c2)[C@H]1OC,102%
8,Fc1cccc(-c2[nH]nc3nc(Nc4cccnc4)sc23)c1,86.9%
9,O=C(c1ccccc1)C(CN1CCOCC1)c1ccccc1 (stereo unspecified),116%
10,CCOc1ccc(NC(=O)c2ccccc2-c2ccccc2C(=O)O)cc1,98.6%
11,Cc1ccc(Nc2c(C(N)=O)cnc3ccc(S(=O)(=O)Nc4cc(C)on4)cc23)cc1,99.5%
12,Cn1cc(-c2csc(-c3cn(C(=O)OC(C)(C)C)c4ccc(Br)cc34)n2)c2cccnc21,95.5%
13,CC1=CC(=O)N(c2cccc3c(N4C(=O)C=C(C)C4=O)cccc23)C1=O,109%
14,Cn1cc(-c2nc(-c3cn(C)c4ncccc34)cs2)c2ccccc21,73%
15,O=C(/C=C/c1cccc(O)c1)c1ccccc1O,99.4%
16,Cc1cc(C)nc(NC(N)=NCCc2ccccc2)n1,72%
17,O=C(N/N=C\c1ccccc1O)C1CC1,117%
18,CC(C)=CCC/C(C)=C/CC/C(C)=C/CC/C(C)=C/CSC[C@H](NC(=O)CCCCCN1CCN(C)CC1)C(=O)NC1CCCCC1,85%
19,Oc1cccc2oc(=S)[nH]c12,97.4%

row,SMILES,growth
1,COc1ccc(C(=O)c2cc(OC)c(OC)c(OC)c2)cc1/C=C/C(=O)c1cc(OC)c(OC)c(OC)c1,88.7%
2,Clc1ccc2[nH]cc(-c3nc(-c4c[nH]c5ncccc45)cs3)c2c1,80.6%
3,O=C(NC1=CC(=O)c2ccccc2C1=O)c1ccccc1,42.2%
4,COc1ccc2[nH]cc(-c3nc(-c4c[nH]c5ncccc45)cs3)c2c1,81.5%
5,C#Cc1cc2c(N)c(C(=O)c3cc(OC)c(OC)c(OC)c3)[nH]c2cc1OC,37.5%
6,COc1cc2[nH]c(C(=O)c3cc(OC)c(OC)c(OC)c3)c(N)c2cc1C#CCO,15.9%
7,Cn1c2c(c3ccc(Cl)cc31)-n1cccc1C2=O,103%
8,Cn1cc(-c2nc(-c3cn(C)c4ncccc34)cs2)c2cc(F)ccc21,56.3%
9,Oc1ccccc1/C=N\NC(=S)Nc1ccc(F)cc1,55%
10,CC1c2ccccc2N(S(=O)(=O)c2ccccc2)C1C (stereo unspecified),108%
11,CC(C)=CCC/C(C)=C/CC/C(C)=C/CSC[C@H](NC(=O)CCCCCN1CCN(C)CC1)C(=O)NC1CCCCCC1,68.7%
12,O=[N+]([O-])c1ccc(/C=N\Nc2ccccc2)cc1,88%
13,C(=C\c1c[nH]c2ccccc12)/c1ccc2ccccc2n1,121%
14,Cn1cc(-c2csc(-c3c[nH]c4ccc(F)cc34)n2)c2cccnc21,78.4%
15,Nc1c(Cl)cc(N=Nc2ccccc2)cc1Cl,31.5%
16,CC(=O)O[C@H]1CC[C@@]2(C)[C@@H](CC[C@@H]3[C@@H]2CC(=O)[C@@]2(C)[C@H]3C[C@@H](C3CCCC3=O)[C@@H]2C(C)=O)C1 (stereo partly specified),107%
17,CC(=O)Oc1ccccc1C(=O)/C=C/c1cccc([N+](=O)[O-])c1,110%
18,O=C(O)c1cccc2c1C(=O)N(c1ccc3c(c1)Cc1ccccc1-3)C2=O,116%
19,Brc1ccc2[nH]cc(-c3nc(-c4c[nH]c5ncccc45)cs3)c2c1,63.7%

# System: SK-OV-3 ovarian
# Test: as above
# Conditions: 10 µM unless noted
row,SMILES,growth [%]
1,S=c1[nH]nc2ccccn12,114
2,N#CC1C(=N)Cc2ccccc2-c2ccccc21 (stereo unspecified),66.7
3,COc1c(N)c2c(c([N+](=O)[O-])c1OC)C(=O)OC2,105
4,CC(=O)O[C@H]1CC[C@@]2(C)C(=CC[C@@H]3[C@@H]2CC[C@]2(C)C(=O)N(O)C(=O)C[C@@H]32)C1,93.2
5,C/C(=N\NC(=O)C(C)SC(C)C(=O)N/N=C(\C)c1cccnc1)c1cccnc1 (stereo unspecified),109
6,Cc1cc(Nc2ccc(F)cc2)nc(N2CCN(c3ccnc4cc(Cl)ccc34)CC2)n1,46.8
7,COC(=O)[C@@H]1[C@H]2C[C@H]3c4[nH]c5cc(OC)ccc5c4CCN3C[C@@H]2C[C@H](OC(=O)/C=C/c2ccnc(OC)c2)[C@H]1OC,96
8,Fc1cccc(-c2[nH]nc3nc(Nc4cccnc4)sc23)c1,41
9,O=C(c1ccccc1)C(CN1CCOCC1)c1ccccc1 (stereo unspecified),91.6
10,CCOc1ccc(NC(=O)c2ccccc2-c2ccccc2C(=O)O)cc1,109
11,Cc1ccc(Nc2c(C(N)=O)cnc3ccc(S(=O)(=O)Nc4cc(C)on4)cc23)cc1,107
12,Cn1cc(-c2csc(-c3cn(C(=O)OC(C)(C)C)c4ccc(Br)cc34)n2)c2cccnc21,98.7
13,CC1=CC(=O)N(c2cccc3c(N4C(=O)C=C(C)C4=O)cccc23)C1=O,108
14,Cn1cc(-c2nc(-c3cn(C)c4ncccc34)cs2)c2ccccc21,43.2
15,O=C(/C=C/c1cccc(O)c1)c1ccccc1O,107
16,Cc1cc(C)nc(NC(N)=NCCc2ccccc2)n1,46.7
17,O=C(N/N=C\c1ccccc1O)C1CC1,101
18,CC(C)=CCC/C(C)=C/CC/C(C)=C/CC/C(C)=C/CSC[C@H](NC(=O)CCCCCN1CCN(C)CC1)C(=O)NC1CCCCC1,96.5
19,Oc1cccc2oc(=S)[nH]c12,108

row,SMILES,growth [%]
1,COc1ccc(C(=O)c2cc(OC)c(OC)c(OC)c2)cc1/C=C/C(=O)c1cc(OC)c(OC)c(OC)c1,105
2,Clc1ccc2[nH]cc(-c3nc(-c4c[nH]c5ncccc45)cs3)c2c1,59.6
3,O=C(NC1=CC(=O)c2ccccc2C1=O)c1ccccc1,32
4,COc1ccc2[nH]cc(-c3nc(-c4c[nH]c5ncccc45)cs3)c2c1,41.4
5,C#Cc1cc2c(N)c(C(=O)c3cc(OC)c(OC)c(OC)c3)[nH]c2cc1OC,28.8
6,COc1cc2[nH]c(C(=O)c3cc(OC)c(OC)c(OC)c3)c(N)c2cc1C#CCO,18.3
7,Cn1c2c(c3ccc(Cl)cc31)-n1cccc1C2=O,102
8,Cn1cc(-c2nc(-c3cn(C)c4ncccc34)cs2)c2cc(F)ccc21,57.4
9,Oc1ccccc1/C=N\NC(=S)Nc1ccc(F)cc1,33.8
10,CC1c2ccccc2N(S(=O)(=O)c2ccccc2)C1C (stereo unspecified),91.2
11,CC(C)=CCC/C(C)=C/CC/C(C)=C/CSC[C@H](NC(=O)CCCCCN1CCN(C)CC1)C(=O)NC1CCCCCC1,96.4
12,O=[N+]([O-])c1ccc(/C=N\Nc2ccccc2)cc1,101
13,C(=C\c1c[nH]c2ccccc12)/c1ccc2ccccc2n1,89.5
14,Cn1cc(-c2csc(-c3c[nH]c4ccc(F)cc34)n2)c2cccnc21,64.6
15,Nc1c(Cl)cc(N=Nc2ccccc2)cc1Cl,99
16,CC(=O)O[C@H]1CC[C@@]2(C)[C@@H](CC[C@@H]3[C@@H]2CC(=O)[C@@]2(C)[C@H]3C[C@@H](C3CCCC3=O)[C@@H]2C(C)=O)C1 (stereo partly specified),107
17,CC(=O)Oc1ccccc1C(=O)/C=C/c1cccc([N+](=O)[O-])c1,102
18,O=C(O)c1cccc2c1C(=O)N(c1ccc3c(c1)Cc1ccccc1-3)C2=O,114
19,Brc1ccc2[nH]cc(-c3nc(-c4c[nH]c5ncccc45)cs3)c2c1,55
